According to the supplement of paper PMC13380429:
Where a name gives a salt, the structure may show the parent alone.

System: Vero E6 infected with SARS-CoV-2
Experiment: inhibition of SARS-CoV-2 cytopathic effect; higher = more antiviral protection, active = above 15
Settings: 48 h

Measured: inhibition of SARS-CoV-2 cytopathic effect

CC(C)c1cc(-c2ccc(F)c3ccccc23)nc(N)n1
inactive: 1 nM 0.6% | 8.33 nM 1.62% | 100 nM -1.61% | 833.33 nM -3.71% | 10000 nM -2.34%

CCc1cccc(N(C)C(=N)Nc2cccc3ccccc23)c1 [aptiganel]
inactive: 1 nM 1.52% | 8.33 nM 1.91% | 100 nM 1.39% | 833.33 nM -2.33% | 10000 nM -4.82%

CCc1ccc2c(-c3cccc(Cl)c3)nc(=O)n(CC)c2n1
inactive: 1 nM -1.8% | 8.33 nM 0.23% | 100 nM 1.37% | 833.33 nM -1.65% | 10000 nM 0.57%

N=C1NC(=O)/C(=C/c2ccc(O)cc2)S1 [mirin]
inactive: 1 nM -0.65% | 8.33 nM 0.66% | 100 nM -0.71% | 833.33 nM -3.88% | 10000 nM 1.33%

CCc1nn(CCCN2CCN(c3cccc(Cl)c3)CC2)c(=O)n1CCOc1ccccc1 [nefazodone]
inactive: 1 nM -0.85% | 8.33 nM 0.31% | 100 nM -12.7% | 833.33 nM 0.6% | 10000 nM -2.21%

CCOc1ccccc1C(=O)O [2-ethoxybenzoic-acid]
inactive: 1 nM 2.67% | 8.33 nM 3.72% | 100 nM 4.26% | 833.33 nM 0.66% | 10000 nM -0.66%

CC[N+](CC)(CC)CC(=O)Nc1c(C)cccc1C
inactive: 1 nM -1.18% | 8.33 nM -2.04% | 100 nM 0.02% | 833.33 nM 0.8% | 10000 nM -0.17%

N=C(N)NCCC[C@@H](N)C(=O)N[C@@H](CCCNC(=N)N)C(=O)N1CCC[C@H]1C(=O)N1C[C@H](O)C[C@H]1C(=O)NCC(=O)N[C@@H](Cc1cccs1)C(=O)N[C@@H](CO)C(=O)N1Cc2ccccc2C[C@@H]1C(=O)N1[C@H](C(=O)N[C@@H](CCCNC(=N)N)C(=O)O)C[C@@H]2CCCC[C@@H]21 [icatibant-acetate]
inactive: 1 nM -2.62% | 8.33 nM -4.61% | 100 nM -4.27% | 833.33 nM 2.14% | 10000 nM 1.26%

CC(C)c1ccc2c(c1)CC[C@H]1[C@](C)(CN)CCC[C@]21C [lylamine]
inactive: 1 nM -2.24% | 8.33 nM 0.4% | 100 nM 0.03% | 833.33 nM -2.43% | 10000 nM -18.1%

CCN1CCC(n2cc(CNc3cc(Cl)c4ncc(C#N)c(Nc5ccc(F)c(Cl)c5)c4c3)nn2)CC1 [cot-inhibitor-2]
inactive: 1 nM 0.26% | 8.33 nM -1.48% | 100 nM 0.28% | 833.33 nM -0.75% | 10000 nM 14%

Cc1ccc(C)c([C@H](O)CNC(C)C)c1 [benzenemethanol,-2,5-dimethyl-[[(1-methylethyl)amino]methyl]]
inactive: 1 nM -1.13% | 8.33 nM 2.02% | 100 nM 0.03% | 833.33 nM 0.15% | 10000 nM 1.34%

C=C(c1ccc(C(=O)O)cc1)c1cc2c(cc1C)C(C)(C)CCC2(C)C [bexarotene]
inactive: 1 nM -0.21% | 8.33 nM -0.07% | 100 nM 0.42% | 833.33 nM 0.85% | 10000 nM 0.03%

CC1(C)CC[C@]2(NC(=O)C(C)(F)F)CC[C@]3(C)[C@H](C(=O)C=C4[C@@]5(C)C=C(C#N)C(=O)C(C)(C)[C@@H]5CC[C@]43C)[C@@H]2C1 [Omaveloxolone (RTA-408)]
active: 833.33 nM 17.2%
inactive: 1 nM 4.28% | 8.33 nM 6.39% | 100 nM 3.8% | 10000 nM -13.7%

Nc1ccc([As](=O)(O)O)cc1 [arsanilic-acid]
inactive: 1 nM 0.07% | 8.33 nM 1.05% | 100 nM -1.33% | 833.33 nM -2.25% | 10000 nM -0.8%

CCCCCCCC/C=C/C(=O)O [trans-2-undecenoic-acid]
inactive: 1 nM 0.16% | 8.33 nM -0.12% | 100 nM 1.42% | 833.33 nM 1.97% | 10000 nM 1.5%

O=C(C[S+]([O-])Cc1ccco1)NC/C=C\COc1cc(CN2CCCCC2)ccn1 (stereo not given) [lafutidine]
inactive: 1 nM -0.4% | 8.33 nM 5.21% | 100 nM 1.21% | 833.33 nM 5.01% | 10000 nM 3.05%

CC(=O)[C@]1(O)Cc2c(O)c3c(c(O)c2[C@@H](O[C@H]2C[C@H](N)[C@H](O)[C@H](C)O2)C1)C(=O)c1ccccc1C3=O [idarubicin]
inactive: 1 nM -0.73% | 8.33 nM 1.96% | 100 nM -0.94% | 833.33 nM -13.1% | 10000 nM -6.65%

O=C(O)c1ccc(Nc2ncc3c(n2)-c2ccc(Cl)cc2C(c2c(F)cccc2F)=NC3)cc1
inactive: 1 nM -1.58% | 8.33 nM -1.02% | 100 nM 0.11% | 833.33 nM -1.57% | 10000 nM -1.05%

COc1cc2ncn(-c3cc(OCc4ccccc4C(F)(F)F)c(C(N)=O)s3)c2cc1OC
inactive: 1 nM -9.5% | 8.33 nM -5.03% | 100 nM -7.65% | 833.33 nM -5.41% | 10000 nM -1.95%

COc1ccc2cc(-c3nc(-c4ccc([S+](C)[O-])cc4)[nH]c3-c3ccncc3)ccc2c1 (stereo not given) [tie2-kinase-inhibitor]
inactive: 1 nM 5.39% | 8.33 nM 5.15% | 100 nM 0.64% | 833.33 nM 1.97% | 10000 nM 9.27%

OCCOc1ccc(/C(=C(/CCCl)c2ccccc2)c2ccccc2)cc1 [ospemifene]
inactive: 1 nM -2.23% | 8.33 nM 1.01% | 100 nM 3.19% | 833.33 nM 3.68% | 10000 nM 8.11%

CC/C(=C(/CC)c1ccc(OP(=O)(O)O)cc1)c1ccc(OP(=O)(O)O)cc1 [fosfestrol]
inactive: 1 nM -0.34% | 8.33 nM 2.21% | 100 nM -0.95% | 833.33 nM 0.3% | 10000 nM -0.17%

COc1ccc(C(=O)N2CCCC2=O)cc1 [aniracetam]
inactive: 1 nM 0.63% | 8.33 nM 0.43% | 100 nM 0.75% | 833.33 nM 0.1% | 10000 nM 0.6%

COc1ccc2[nH]c([S@@+]([O-])Cc3ncc(C)c(OC)c3C)nc2c1 [esomeprazole]
inactive: 1 nM -1.94% | 8.33 nM -1.72% | 100 nM -0.5% | 833.33 nM -0.9% | 10000 nM 0.21%

COc1ccc(C2(CNC(=O)c3ccc(NC(=O)c4ccco4)cc3)CCOCC2)cc1
inactive: 1 nM 1.26% | 8.33 nM 1.21% | 100 nM -2.16% | 833.33 nM -1.65% | 10000 nM -2.44%

Nc1nc(O)c2[nH]nnc2n1 [azaguanine-8]
inactive: 1 nM 1.2% | 8.33 nM 2% | 100 nM 1.6% | 833.33 nM 1.36% | 10000 nM 6.36%

O=C1NC(=O)/C(=C/c2cccc(C(F)(F)F)c2)S1
inactive: 1 nM 0.25% | 8.33 nM 2.25% | 100 nM 1.98% | 833.33 nM -0.59% | 10000 nM -1.22%

CCNCC(O)c1cccc(O)c1 (stereo not given) [etilefrine]
inactive: 1 nM -0.51% | 8.33 nM 2.79% | 100 nM -0.96% | 833.33 nM -0.19% | 10000 nM 1.89%

CN1CCC(NC(=O)c2cc(-c3c(O)cc(O)cc3Oc3ccc([N+](=O)[O-])cc3)on2)CC1
inactive: 1 nM 0.32% | 8.33 nM 0.21% | 100 nM 3.95% | 833.33 nM -1.5% | 10000 nM -5.98%

CCn1cc(C(=O)O)c(=O)c2cnc(N3CCNCC3)nc21 [pipemidic-acid]
inactive: 1 nM 0.65% | 8.33 nM 2.63% | 100 nM 1.17% | 833.33 nM -0.86% | 10000 nM 1.68%

O=C(O)CNC(=O)c1ccccc1 [hippuric-acid]
inactive: 1 nM -0.58% | 8.33 nM 1.5% | 100 nM 3.97% | 833.33 nM 1.76% | 10000 nM 0.17%

Oc1ccc(CC2NCCc3cc(O)c(O)cc32)cc1 (stereo not given) [higenamine]
inactive: 1 nM 1.31% | 8.33 nM 2.53% | 100 nM 1.77% | 833.33 nM -0.52% | 10000 nM -2.56%

O=C(O)Cc1ccc(OCc2ccccc2)c(Cl)c1 [benzofenac]
inactive: 1 nM -0.05% | 8.33 nM 4.15% | 100 nM 1.74% | 833.33 nM 1.88% | 10000 nM 0.27%

Cc1cccc(C)c1OCC(C)N (stereo not given) [mexiletine]
inactive: 1 nM 4.03% | 8.33 nM 3.45% | 100 nM 2.85% | 833.33 nM 7.08% | 10000 nM 5.03%

CC/C(=C(\c1ccc(O)cc1)c1ccc(OCCNC)cc1)c1ccccc1 [Endoxifen HCl]
active: 10000 nM 57%
inactive: 1 nM -1.34% | 8.33 nM 7.36% | 100 nM 10.6% | 833.33 nM -0.77%

CC(C)OC(=O)C1=CN(C(=O)c2ccc(F)c(F)c2)CC(C)(C)c2c1[nH]c1ccccc21
inactive: 1 nM -2.29% | 8.33 nM -1.15% | 100 nM -3.38% | 833.33 nM -4.11% | 10000 nM -3.87%

Cc1nc(C#Cc2ccnc(Cl)c2)c(C)n1-c1ccc(F)cc1 [basimglurant]
inactive: 1 nM -0.13% | 8.33 nM -0.64% | 100 nM -2.56% | 833.33 nM -1.39% | 10000 nM 4.98%

CN(C)CCOc1cc(-c2cn[nH]c2)ccc1NC(=O)C1COc2ccccc2O1 (stereo not given)
inactive: 1 nM -1.4% | 8.33 nM 1.35% | 100 nM 0.53% | 833.33 nM -5.69% | 10000 nM -6.4%

CC(=O)S[C@@H]1CC2=CC(=O)CC[C@]2(C)[C@H]2CC[C@@]3(C)[C@@H](CC[C@@]34CCC(=O)O4)[C@H]12 [spironolactone]
inactive: 1 nM -0.66% | 8.33 nM -0.55% | 100 nM -0.37% | 833.33 nM 3.98% | 10000 nM 6.39%
